Screening data as filed in PubChem.
This is a sample that favours compounds with a hit; in the whole collection about 19% have one here.
DT40 TDP1 no CPT – qHTS for Inhibitors of human tyrosyl-DNA phosphodiesterase 1 (TDP1): qHTS in cells in absence of CPT; 420,000 tested, 15% active; DT40 Tdp1-/- hTDP1 cells, no CPT, ATP luminescence, 48 h; Potency, µM (top dose mostly 46.2 µM), without a hit: at the highest dose activity change, negative = growth inhibition, hits mostly inhibitors; note: potency is the fitted concentration of half-maximal effect; nearly all actives have a fitted effect of over 55% in size
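Luminescent ATP content (CellTiter-Glo) served as the growth readout. Knockout chicken DT40 cells expressing human TDP1 were exposed to compounds without camptothecin for a minimum 48 hr at 37 °C.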
HT1080-NT tox – kills 2HG-producing HT-1080-NT fibrosarcoma cells. HT-1080-NT fibrosarcoma viability, CellTiter-Glo ATP luminescence, 48 h. Potency, µM (doses to about 46.1 µM), without a hit: at the top dose activity, negative = less viability, usual class: cytotoxic. 360,000 tested, 1.6% active. AID 686970;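 note: NT is the 2HG producing partner of a matched IDH1 knockdown line; potency is the fitted concentration of half-maximal effect; 0% = DMSO-treated cells and -100% = media-only wells without cells; nearly all actives have a fitted effect of over 55% in size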
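Read-out is CellTiter-Glo luminescence after 10 minutes at room temperature, following 48 hours' compound treatment of HT-1080-NT cells (750 cells/well, RPMI, 5% FBS, 37 degrees C).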
IL1B secr inh – inflammasome signaling inhibition, IL-1 beta readout | 360,000 tested, 4.7% active | activity change, % at 57.5 µM | THP-1 LPS/ATP IL-1B secretion, AlphaLISA, 16 h; hits give low values | AID 743279; in the data active = activity change below about -50%; inconclusive = mostly about -30% to -49%
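Secreted IL-1B measured by AlphaLISA bead assay after 16 h compound exposure of THP-1 cells; compounds (final up to 57.5 uM) added 1 h before LPS (250 ng/mL) and ATP (1.25 mM) stimulation; lower signal means less secretion.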
HT1080 IDH1KD tx – toxicity to HT-1080 IDH1 knockdown cells (counter line); HT-1080 IDH1 knockdown viability, ATP luminescence, 48 h; Potency, µM (doses to about 46.1 µM), inactives show top-dose activity, negative = toxicity, actives largely listed as cytotoxic; 360,000 tested, 2% active; AID 686971;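 note: potency is the fitted concentration of half-maximal effect; 0% = DMSO wells and -100% = cell-free medium wells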
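Using the IDH1-knockdown HT-1080 line run in the same batch and compound series as the NT line, viability after 48 h at 37 °C was determined by CellTiter-Glo luminescence and expressed as % activity.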
DT40 TDP1 CPT – growth inhibition of DT40 Tdp1-/-;hTDP1 cells with camptothecin (screen for TDP1 inhibitors); 420,000 tested, 12% active; Potency, µM (top dose mostly 46.2 µM), without a hit: top-dose activity change, negative = growth inhibition, actives largely listed as inhibitors; chicken DT40 Tdp1-/-;hTDP1 cells + 20 nM CPT, ATP luminescence, 48 h; note: potency is the fitted concentration of half-maximal effect; nearly all actives have a fitted effect of over 55% in size
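Chicken DT40 Tdp1-/- cells complemented with human TDP1, 400 cells/well, exposed to compounds plus 20 nM camptothecin for at least 48 h at 37 C; viability read as ATP content by CellTiter-Glo luminescence.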
* = called active by the depositor; ? = inconclusive; nt = no result shown; [ ] = dose if it differs, or a comment. Unless noted, calls come from the whole dose curve; as a rule, active = well fitted curve in the direction sought with a large enough effect; inconclusive = small, poorly fitted or top-dose-only effect, or another doubt; inactive = no such curve, though single readings can be large; an effect the other way counts as inactive or inconclusive. Unless noted, % is set by controls: 0 for no effect and ±100 for the full control effect.

SMILES	DT40 TDP1 no CPT	HT1080-NT tox	IL1B secr inh	HT1080 IDH1KD tx	DT40 TDP1 CPT
Cc1ccc(CN(C)C(=O)C2CCC(=O)N(CCc3ccccc3)C2)o1 (stereo unspecified)	?	9%	-1	15%	?
Cc1cc(=O)oc2cc(OCC(=O)N3CCN(C(=O)C4COc5ccccc5O4)CC3)c(Cl)cc12 (stereo unspecified)	?	1%	0	16%	?
Cc1ccc(CN2CCCn3nc(C(=O)NCCc4ccccc4C)cc3C2=O)cc1	?	nt	nt	nt	-30%
C/C(=N\NC(=O)c1ccccc1Cl)c1ccccn1	2.9µM*	?	117	?	2.9µM*
O=C(Cc1ccc(Br)cc1)Nc1ccccc1Cl	0%	16%	1	12%	5%
CCOc1ccc(CCNC(=O)CCC(=O)N2CCOc3ccccc32)cc1OCC	?	13%	-7	3%	-25%
COC(=O)c1ccccc1C(=O)NCC1Cc2cc(-c3nc(C)cnc3C)ccc2O1 (stereo unspecified)	-9%	nt	nt	nt	11%[9.04 µM]
Cc1cccc(NC(=S)NC(=O)/C=C/c2ccco2)c1	?	?	4	?	3.3µM*
COc1cccc(NC(=O)c2ccc(CN3CCOCC3)cc2)c1	?	-1%	9	2%	-17%
CCOC(=O)Cn1ccc(NC(=O)c2ccc3c(c2)OCO3)n1	?	1%	-95*	1%	?
O=C(NCc1ccco1)c1cc(-c2ccccc2)on1	?	-1%	4	-10%	-27%
CCCC(=O)N1CCC1(C)C(=O)NS(=O)(=O)c1cccc(C)c1 (stereo unspecified)	-2%	11%	34	30%	-5%
COCCCn1c(SCC(=O)N2CCOCC2)nc2cc(Cl)ccc2c1=O	5%	0%	-26	4%	-2%
Cc1ccc(-n2nnnc2CNC(=O)c2ccccc2F)cc1C	-12%	nt	nt	nt	-2%
O=C(C1CCCO1)N1CCN(c2c3c(nc4cc(-c5ccc(F)cc5)nn24)CCC3)CC1 (stereo unspecified)	16µM*	0%	-4	6%	?
COc1ccc(C(=O)NC(=S)NNC(=O)c2ccccc2O)cc1	12µM*	-16%	63	-25%	15µM*
Oc1ccccc1C=NCCN1CCN(CCN=Cc2ccccc2O)C1c1ccccc1O (stereo unspecified)	?	0%	18	-2%	?
CN(C)c1nc(OCCNC(=O)COc2ccc(Cl)cc2Cl)nc(N(C)C)n1	8.2µM*	0%	13	6%	7.3µM*
CC1C(=O)N(Cc2cn(Cc3ccco3)nn2)CCS(=O)(=O)N1Cc1ccc(-c2ccccc2)cc1 (stereo unspecified)	18µM*	-22%	-20	-13%	?
CCN(CC)S(=O)(=O)c1ccc2c(c1)c(=O)c(C(=O)N1CCN(c3ccc(F)cc3)CC1)cn2C	-27%	nt	nt	nt	-17%
CC(=O)c1cccc(-c2ccnc3c2CC(C(=O)NCC2CCOCC2)O3)c1 (stereo unspecified)	2.9µM*	?	20	?	3.7µM*
Cc1cccc(N2CCN(C(=O)c3ccc(-n4cncn4)c([N+](=O)[O-])c3)CC2)c1C	-26%	7%	-14	1%	21µM*
COC(=O)c1sccc1NC(=O)c1ccccc1	-18%	-4%	14	-9%	4%
CCOc1ccc(NC(=O)c2oc3ccccc3c2NC(=O)COc2cccc(OC)c2)cc1	-12%	nt	nt	nt	-1%
C=CCn1c[n+](CC(=O)c2ccc(Br)s2)c2ccccc21	12µM*	-21%	-65*	-9%	21µM*
SMILES	DT40 TDP1 no CPT	HT1080-NT tox	IL1B secr inh	HT1080 IDH1KD tx	DT40 TDP1 CPT
Cc1cc(Oc2ccccc2)nc(C#N)n1	-16%	20%	nt	24%	2%
COc1cccc(OCCn2cc(/C=N/NC(=O)c3ccncc3)c3ccccc32)c1	?	-3%	-29	?	?
S=C(NCc1ccco1)Nc1ccccc1	6%	1%	-3	-10%	13%
Cn1nc(C(=O)OCC(=O)Nc2ccccc2[N+](=O)[O-])c2ccccc2c1=O	23%	-5%	0	4%	-1%
CN(C)CCCNc1ccc(-c2n[nH]c(=O)c3ccccc23)cc1[N+](=O)[O-]	23µM*	-13%	-13	-11%	10µM*
COc1ccc(NC(=O)Nc2cccc(OC)c2)cc1	-1%	-2%	-75*	6%	-16%
COc1ccc(C2(CNC(=O)c3ccc(OC)c([N+](=O)[O-])c3)CCCCC2)cc1OC	21µM*	3%	-15	22%	?
Cc1ccc(C2=NCCn3c2c2ccc(C(F)(F)F)cc2[n+]3[O-])cc1	-19%	10%	8	4%	-10%
Cc1cccc(CSc2nc3ccccc3c(=O)n2C)c1	18µM*	-13%	40	?	?
CCCN1C(=O)SC(CC(=O)Nc2cccc3ccccc23)C1=O (stereo unspecified)	16µM*	-1%	19	3%	16µM*
COc1ccc(-c2nnn(CC(=O)N(Cc3ccc(F)cc3)C(C(=O)NC3CCCC3)c3ccc(F)cc3)n2)cc1 (stereo unspecified)	?	?	25	-3%	21µM*
COc1cc(-c2nnc(-c3ccccc3)o2)cc(OC)c1OC	12µM*	10%	?	20%	16µM*
CCN(C(=S)Nc1ccc(Oc2ccccc2)cc1)c1ccccc1	?	2%	14	13%	-6%
